# CCT modulator: High-Throughput Screening for Modulators of Cytosolic Chaperonin Activity. purified chaperonin ATPase assay, HTRF ADP detection, 30 min. activity change, % (no concentration beside the values), hits read low. AID 651819, 2012. hit rate 0.3% among 360,000; in the data active = activity change below about -30%; note: % is set by controls: 0 for no effect and ±100 for the full control effect
#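 Nucleotide hydrolysis assay: TRiC at 20–40 nM final (set by batch activity) with 10 uM ATP, 30 min at 37 °C, in presence of 76 uM compound. Detection by competitive ADP HTRF, 30 min ambient.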
# Tb PGK inh: qHTS Assay to Find Inhibitors of Phosphoglycerate Kinase; Phosphoglycerate kinase, glycosomal (Trypanosoma brucei brucei), P07378; PGK/GAPDH coupled, Kinase-Glo luminescence, 60 min; Potency, µM (doses to about 57.5 µM), for the others: at the top dose activity change, negative = inhibition, usual class: inhibitors; hit rate 0.043% among 380,000; AID 602233, 2012; note: potency is the fitted concentration of half-maximal effect; % is set by controls: 0 for no effect and ±100 for the full control effect; nearly all actives have a fitted effect of over 60% in size
# Target sequence (P07378 whole entry, looked up): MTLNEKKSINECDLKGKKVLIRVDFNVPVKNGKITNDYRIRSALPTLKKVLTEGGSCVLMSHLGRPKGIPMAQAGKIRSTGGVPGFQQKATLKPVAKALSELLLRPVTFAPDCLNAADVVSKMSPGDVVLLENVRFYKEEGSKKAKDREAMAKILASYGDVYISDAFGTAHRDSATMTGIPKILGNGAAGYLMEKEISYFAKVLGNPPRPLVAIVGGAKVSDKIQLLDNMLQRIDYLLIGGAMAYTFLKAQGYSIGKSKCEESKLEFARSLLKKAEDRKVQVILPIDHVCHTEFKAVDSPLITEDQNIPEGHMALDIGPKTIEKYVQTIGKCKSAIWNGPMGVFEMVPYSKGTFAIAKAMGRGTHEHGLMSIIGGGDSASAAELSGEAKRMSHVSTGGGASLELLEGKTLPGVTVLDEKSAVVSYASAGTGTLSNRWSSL
#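 Luminescent ATP detection (Kinase-Glo Plus) follows a 60-minute room-temperature incubation, with wells lacking PGK as controls. Buffer: 100 mM TEA (pH 7.6), 5 mM MgCl2, 0.01% Tween-20. Coupling enzyme GAPDH (100 nM final) supplies unstable 1,3-BPG in-well.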
# PINK1 expr mod: A Quantitative High throughput Screen to Identify Chemical Modulators of PINK1 Expression; PINK1 immunofluorescence, high-content cytometry, 24 h; Potency, µM (highest dose often 76.6 µM), for the others: top-dose activation (PINK1 increase), hits mostly activators; hit rate 0.2% among 410,000; AID 624263, 2012; active = well fitted activation curve with a large enough effect; inconclusive = small, poorly fitted or top-dose-only effect; cell line not stated here; note: potency is the fitted concentration of half-maximal effect; % of control where 0% means no effect; nearly all actives have a fitted effect of over 65% in size
#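 Measures PINK1 amount and localization on or inside mitochondria by immunofluorescence. Stable cells get compounds at 5 concentrations for 24 hours before fixation and staining; CCCP controls included.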
# PI4K2A block: qHTS for small molecular inhibitors of PI4K2A. AID 1346378, 2018. hit rate 0.13% among 420,000. Phosphatidylinositol 4-kinase type 2-alpha (Homo sapiens), Q9BTU6. activity change, negative = inhibition, % at 76.9 µM. purified PI4K2A, ADP-Glo luminescence, 1 h; hits give low values; in the data active = activity change below about -50%; inconclusive = mostly about -30% to -49%;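 note: -100% = wells without enzyme as full effect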
#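 PI4K2A activity was measured by ADP-Glo luminescence: enzyme (4 ug/mL stock) and phosphatidylinositol (1.2 mM stock) in Tris pH 7.5/MgCl2/EGTA/Triton X-100 buffer were reacted with ATP (300 microM stock) for one hour at ambient temperature.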
# GLS inhibitor: qHTS for Inhibitors of Glutaminase (GLS). GLS enzymatic activity, qHTS titration. hit rate 0.21% among 410,000. Potency, µM (titrated, usually from 45.5 µM), without a hit: top-dose activity change, negative = inhibition, most hits filed as inhibitors. Glutaminase kidney isoform, mitochondrial (Homo sapiens), O94925; note: potency is the fitted concentration of half-maximal effect; % is set by controls: 0 for no effect and ±100 for the full control effect
#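 hKGA; 45 mM KH2PO4 pH 8.2 + 0.02% Tween-20; cpd via pin tool; 1 mM Gln soln; GluOx/HRP/Amplex Red; RT 30 min; fluor. t0 & final.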
# Active calls of the source: *; i = inactive; ? = inconclusive; · = no result shown; [ ] = another dose, or the depositor's remark. A selection: hits, their analogues and other compounds. The true share with any hit is near 0.78%. Unless noted, calls come from the whole dose curve; as a rule, active = well fitted curve in the direction sought with a large enough effect; inconclusive = small, poorly fitted or top-dose-only effect, or another doubt; inactive = no such curve, though single readings can be large; an effect the other way counts as inactive or inconclusive.
SMILES,CCT modulator,Tb PGK inh,PINK1 expr mod,PI4K2A block,GLS inhibitor
CCN(CCO)C(=O)c1cnn(-c2ncc3c(n2)-c2ccccc2CCC3)c1C1CC1,·,·,0%,·,·
COc1ccc2cc(CNc3ccc(C)cc3)c(=O)n(CC(=O)Nc3ccc(C)cc3Cl)c2c1,·,2%,-1%,-14,13µM*
CN(C)C=Nc1c(Br)cc(Br)c2nonc12,-3,-3%,11µM*,-56*,6%
O=C(CCC(=O)N1CCOc2ccc(Cl)cc21)NCc1ccccc1,-1,1%,0%,0,-2%
CC1=C(CCC(=O)O)c2cc3nc(cc4[nH]c(cc5[nH]c(cc1n2)c(C)c5C(C)O)c(C)c4C(C)O)C(C)=C3CCC(=O)O (centres undefined),·,·,0%,·,·
C/C(=N\NC(=O)CN1CCOCC1)C(C)(C)C,-2,9%,10µM*,2,6%
COc1cc(-c2c(OC)cccc2OC)cc2c1OCCN(Cc1cn[nH]c1-c1ccc(Cl)cc1)C2,·,·,0%,·,·
COc1ccccc1/C=C(/CC(=O)NCc1ccc(F)cc1)c1nc2ccccc2s1,-2,5%,-1%,-10,2%
O=C(O)c1ccc(-c2nc(-c3ccccc3)cs2)cc1,-4,0%,3%,-9,5%
Cc1nn(C)cc1CNc1nc(C)c(-c2ccn(CC3COc4ccccc4O3)n2)s1 (centres undefined),·,·,-1%,·,·
O=C(NC(NC(=S)Nc1c(Cl)cccc1Cl)C(Cl)(Cl)Cl)c1cccc([N+](=O)[O-])c1 (centres undefined),1,-7%,28µM*,1,-5%
O=C(Nc1cccc(Cl)c1)C1C2CCC3C(CCC21)C3(Cl)Cl (centres undefined),0,2%,22µM*,-4,1%
Cc1cc2c(c(-c3cnccn3)c1)OC(CNC(=O)c1cc(C(C)C)[nH]n1)C2 (centres undefined),·,·,2%,·,·
CCCN1CCC2(CC1)NC(C(=O)O)Cc1c2[nH]c2ccccc12 (centres undefined),-2,10%,2%,1,6%
Cc1ccc2nc(-c3ccsc3)c(NC3CCCC3)n2c1,-2,-2%,1%,-1,1.6µM*
Cc1nc(S/C(=C\c2ccc(-c3ccc(C(=O)O)c(Cl)c3)o2)C(=O)O)n[nH]1,-2,?,1%,-18,16µM*
COCCc1ccc(OCC2CO2)cc1 (centres undefined),·,·,·,3,·
COc1ccc(/C=C/C(=O)NCC2Cc3cccc(-c4nc(C)cnc4C)c3O2)cc1OC (centres undefined),·,·,1%,·,·
O=C(O)CCC(=O)NNc1nc2ccccc2nc1-c1ccccc1,-1,7%,0%,7,11µM*
O=C(NC1CCN(Cc2ccccc2)C1)c1cnn(-c2ncc3c(n2)-c2ccccc2CC3)c1C1CC1 (centres undefined),·,·,1%,·,·
CCN(CC)c1ccc(NC(=O)Nc2ccccc2)cc1,2,-5%,0%,-3,13µM*
Cc1nn(CC(C)C)c(Cl)c1C(=O)NCC1CCCO1 (centres undefined),1,i,2%,1,-3%
O=C(COc1ccc(Cl)cc1Cl)Nc1ccccn1,-9,?,-7%[38.3 µM],-75*,2%
COc1cc(=O)n2c(c1C(=O)N(C)Cc1nonc1C)CCN(Cc1c(F)cccc1F)CC2,·,·,1%,·,·
Cc1c(C(=O)N2CCOCC2)c(S(=O)(=O)Nc2ccccc2)c(C)n1C,-53*,-4%,-1%,2,-2%
SMILES,CCT modulator,Tb PGK inh,PINK1 expr mod,PI4K2A block,GLS inhibitor
CCN(CC)S(=O)(=O)c1cccc(C(=O)NCCc2ccccc2)c1,-3,i,3%[38.3 µM],1,0%
COc1ccc(OC)c(CN2C[C@H](Sc3ccc(F)cc3)C[C@H]2C(=O)N(C)C)c1,·,·,-1%,·,·
C/C=C1\NC(=O)[C@H]2CSSCC/C=C\[C@H](CC(=O)N[C@H](C(C)C)C(=O)N2)OC(=O)C(C(C)C)NC1=O (some centres undefined),·,·,·,·,0%
Cc1ccc(OCCn2c(Br)nc3c2c(=O)n(C)c(=O)n3C)cc1,-1,i,7%[38.3 µM],-3,1%
NNc1nnc2c3cc(F)ccc3n(Cc3ccccc3)c2n1,2,i,32µM*,-2,-11%
CC(C)(C)c1ccc(Oc2nc3ccccn3c(=O)c2/C=C(\C#N)c2nc3ccccc3[nH]2)cc1,·,-2%,28µM*,-3,-4%
CCOC(=O)Cc1ccc(-c2ccccc2)cc1,·,·,·,·,4%
Cc1ccc(N/C=C2/Sc3ccccc3NC2=O)cc1,0,i,40µM*,-4,1%
COc1ccc(/C=N/N2C(C)CCCC2C)cc1O (centres undefined),-2,4%,1%,-2,11µM*
Cc1ccc(NC(=O)CN2C(=O)N/C(=C/c3ccccc3OCc3cccc(C(=O)O)c3)C2=O)cc1,3,22µM*,1%,-20,0%
Cn1c(N=Nc2ccccc2)nc2ccccc21,1,?,0%,-87*,4%
COc1ccc(/C(O)=C2\C(=O)C(=O)N(c3cc(C)on3)C2c2cccc(OC)c2OC)cc1C (centres undefined),-2,4%,1%,12,5%
COc1ccccc1C1CN(CC(=O)N2CCC(C(O)c3ccccn3)CC2)Cc2ccccc2O1 (centres undefined),·,·,1%,·,·
COc1ccc(/C=N\NC(=O)CNC(=O)C(c2ccccc2)c2ccccc2)cc1[N+](=O)[O-],1,-2%,2%,-22,0%
O=C(CCNC(=O)C1CCN(S(=O)(=O)c2ccccc2)CC1)NCc1cccc(Cl)c1,-83*,i,-1%,-5,-1%
O=c1c2cc(F)ccc2sn1-c1ccccc1,0,1%,5%,-12,7.1µM*
COc1ccc(CN2CCCC(n3cc(C(=O)N4CCCCC4)nn3)C2)c(OC)c1OC (centres undefined),·,·,2%,·,·
Fc1ccc(Nc2cncc(-c3ccsc3)c2)cc1Cl,0,·,6%,-50*,-1%
CCc1nnc(NC(=O)Nc2ccc(Cl)cc2)s1,-2,-6%,1%,5,-3%
